Laboratory results published in PubChem BioAssay (NCI).
Several values for one entry are separate records, joined by “and”; a condition that tells them apart may be missing. Equal entries are not always repeated. The panel holds about 83,000 compounds, 20% with a hit somewhere; the sample as a whole holds those more often.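 Interpretation: 100, growth as untreated; towards 0, rising growth inhibition; 0, no net growth; 0 to -100, cell death. Compounds scoring below 10 were considered active.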 Activity calls are given as the source filed them.

tested on: MDA-MB-468 breast; test: NCI-60 one-dose screen, 48 h (100 = growth as untreated, 0 = no growth, -100 = all killed); details: 10 µM unless noted

Structure (SMILES) | growth
CC1=CC(=O)CCC12CCOC2=O (centres undefined) | 105% (inactive)
COC(=O)[C@@H](C)C[C@H](Cc1ccc(F)cc1)NC(=O)c1csc([C@@H](C[C@H](C(C)C)N(C)C(=O)[C@@H](NC(=O)[C@H]2CCCCN2C)C2CC2)OC(C)=O)n1 | 22.5% (inactive)
CC[C@H](C)[C@H](NC(=O)c1ccccn1)C(=O)N(C)[C@H](C[C@@H](OC(C)=O)c1nc(C(=O)N[C@@H](Cc2ccccc2)C[C@H](C)C(=O)OC)cs1)C(C)C | -7.06% (active)
Cc1cc(CCl)c(C)cc1CCl | -59.9% (active)
C[N+]12CCC34C5=CC(=O)C(=O)C=C5[N+]5(C)C(=O)CC6OCC=C(C1)C(CC32)C6C45 (centres undefined) | 99.9% (inactive)
O=[As]c1ccc(C(=O)c2ccc(Oc3ccccc3)cc2)cc1 (centres undefined) | -85.6% (active)
CC(=O)[C@H]1CC[C@H]2[C@@H]3CC[C@H]4C[C@H](N)CC[C@]4(C)[C@H]3CC[C@]12C | 64.1% (inactive)
C=C[Se]CC(=O)/C=C/c1ccccc1 | 85.6% (inactive)
CCC(C)/C=C(C)/C=C/C(=O)c1c(O)c(-c2ccc(O)cc2)c[nH]c1=O (centres undefined) | 30.3% (inactive)
COC(=O)[C@@H](C)C[C@H](Cc1ccccc1)NC(=O)c1csc([C@@H](C[C@H](C(C)C)N(C)C(=O)[C@H](C)NC(=O)[C@H]2CCCN2C)OC(C)=O)n1 | 25.8% (inactive)
CCN(CC)c1ccc(C=C2C(=O)NC(=S)NC2=O)cc1 | 74.2% (inactive)
COC(=O)[C@H](Cc1c[nH]c2ccccc12)NC(=O)[C@@H](OC)[C@@H]1Cc2cc3cc(OC4CC(OC5CC(O)C(O)C(C)O5)C(O)C(C)O4)c(C)c(O)c3c(O)c2C(=O)[C@H]1OC1CC(OC2CC(OC3CC(C)(O)C(O)C(C)O3)C(O)C(C)O2)C(O)C(C)O1 (some centres undefined) | -48.8% (active)
C[n+]1c(/C=C/c2ccc(N(CCCl)CCCl)cc2)sc2ccccc21 | -0.963% (active)
CCNc1nc(Cl)nc(NCC)n1 | 106% (inactive)
Cc1c2ccncc2c(C)c2c1[nH]c1ccccc12 | -54.9% (active)
O=C1C(=O)c2ccccc2-c2ccccc21 | -85.6% (active)
CCOc1ccc(/C=C/[N+](=O)[O-])cc1 | 35.4% (inactive)
Cc1cc(NC(=O)/C=C/c2ccc([N+](=O)[O-])cc2)ccc1S(=O)(=O)F | 114% (inactive)
Cc1cc(NC(=O)NCCOc2ccc(N3C(N)=NC(N)=NC3(C)C)cc2Cl)ccc1S(=O)(=O)F | 29% (inactive)
O=[N+]([O-])c1cc[n+]([O-])c2ccccc12 | -60.4% (active)

Structure (SMILES) | growth
CC(=O)Nc1ccc(NC(=O)c2ccc([As](O)O)cc2)cc1 | 92.5% (inactive)
CC(=O)C(N)Cc1ccccc1 (centres undefined) | 97% (inactive)
COc1cc(/C=C\c2cc(OC)c(OC)c(OC)c2)cc(N/C=C\C(=O)c2cc(OC)c(OC)c(OC)c2)c1OC | -10.6% (active)
CC[C@H](C)[C@H](NC(=O)[C@H]1CCCCN1C)C(=O)N(C)[C@H](C(=O)NC12CC(C(=O)N[C@@H](Cc3ccccc3)C[C@H](C)C(=O)OC)(C1)C2)C(C)C | 116% (inactive)
Cc1ccc(N)cc1[As]=[As]c1cc(N)ccc1C (centres undefined) | -92.9% (active)
O=C(CBr)OCCOC(=O)CBr | 32.8% (inactive)
C=CC1CN2CCC1CC2C(O)c1ccnc2ccccc12 (centres undefined) | 107% (inactive)
CCN(CC)CCn1c(=O)n(C)c2ccccc21 | 100% (inactive)
CC1=C(CCCOC(=O)[C@H](N)CC(C)C)C2=C(C)C3(CC3)[C@@](C)(O)C(=O)C2=C1 | -61.5% (active)
CNC(=O)Oc1cccc(C(F)(F)F)c1 | 110% (inactive)
CC1(C)N=C(N)N=C(N)N1c1ccc(CNC(=O)Nc2ccc(S(=O)(=O)F)c(Cl)c2)c(Cl)c1 | 30.2% (inactive)
CC(=O)c1cccc(S(=O)(=O)F)c1 | 93.6% (inactive)
COc1cc(C=C2c3ccccc3C(=O)c3ccccc32)ccc1OCCCCOc1cc2c(cc1OC)C(=O)N1CCCC1C=N2 (centres undefined) | -75.4% (active)
C(=NC1CCCCC1)=NC1CCCCC1 | 103% (inactive) and -21.2% (active)
O=[N+]([O-])c1ccccc1N1CCNCC1 | 113% (inactive)
CC1=C2C(=C[C@@](C)(COC(=O)c3ccc(S(=O)(=O)F)cc3)[C@@H]2OC(=O)c2ccc(S(=O)(=O)F)cc2)C(=O)[C@](C)(O)C12CC2 | -76.8% (active)
COc1cc(C=Nc2cccc(C(=O)O)c2)ccc1N(CCCl)CCCl | 46.6% (inactive)
OCCNC(Cc1ccccc1)c1ccc2c(c1)OCO2 (centres undefined) | 97.7% (inactive)
CC1(C)N=C(N)N=C(N)N1c1cccc(CCCCc2ccc(Cl)c(S(=O)(=O)F)c2)c1 | 75.8% (inactive)
